# Measurements as given in the supplement of paper PMC11732987, “Enantioselective OTUD7B fragment discovery through chemoproteomics screening and high-throughput optimisation” (Communications Chemistry, 2025).
# Unmarked numbers belong to inactive results.
# Columns and labels:
# Assay in all cases: log2 ratio of Biotin-Ahx-Ub-VS probe labelling (fragment/DMSO); higher = less target engagement (more negative = stronger competition), active = hit call of the paper (q ≤ 0.05, log2 ratio ≤ -1)
# Settings in all cases: compound concentration: 200 uM; treatment time: 3 h
# USP42 = molecular target: T1, USP42 (UniProt Q9H9J4)
# T1 sequence (whole entry): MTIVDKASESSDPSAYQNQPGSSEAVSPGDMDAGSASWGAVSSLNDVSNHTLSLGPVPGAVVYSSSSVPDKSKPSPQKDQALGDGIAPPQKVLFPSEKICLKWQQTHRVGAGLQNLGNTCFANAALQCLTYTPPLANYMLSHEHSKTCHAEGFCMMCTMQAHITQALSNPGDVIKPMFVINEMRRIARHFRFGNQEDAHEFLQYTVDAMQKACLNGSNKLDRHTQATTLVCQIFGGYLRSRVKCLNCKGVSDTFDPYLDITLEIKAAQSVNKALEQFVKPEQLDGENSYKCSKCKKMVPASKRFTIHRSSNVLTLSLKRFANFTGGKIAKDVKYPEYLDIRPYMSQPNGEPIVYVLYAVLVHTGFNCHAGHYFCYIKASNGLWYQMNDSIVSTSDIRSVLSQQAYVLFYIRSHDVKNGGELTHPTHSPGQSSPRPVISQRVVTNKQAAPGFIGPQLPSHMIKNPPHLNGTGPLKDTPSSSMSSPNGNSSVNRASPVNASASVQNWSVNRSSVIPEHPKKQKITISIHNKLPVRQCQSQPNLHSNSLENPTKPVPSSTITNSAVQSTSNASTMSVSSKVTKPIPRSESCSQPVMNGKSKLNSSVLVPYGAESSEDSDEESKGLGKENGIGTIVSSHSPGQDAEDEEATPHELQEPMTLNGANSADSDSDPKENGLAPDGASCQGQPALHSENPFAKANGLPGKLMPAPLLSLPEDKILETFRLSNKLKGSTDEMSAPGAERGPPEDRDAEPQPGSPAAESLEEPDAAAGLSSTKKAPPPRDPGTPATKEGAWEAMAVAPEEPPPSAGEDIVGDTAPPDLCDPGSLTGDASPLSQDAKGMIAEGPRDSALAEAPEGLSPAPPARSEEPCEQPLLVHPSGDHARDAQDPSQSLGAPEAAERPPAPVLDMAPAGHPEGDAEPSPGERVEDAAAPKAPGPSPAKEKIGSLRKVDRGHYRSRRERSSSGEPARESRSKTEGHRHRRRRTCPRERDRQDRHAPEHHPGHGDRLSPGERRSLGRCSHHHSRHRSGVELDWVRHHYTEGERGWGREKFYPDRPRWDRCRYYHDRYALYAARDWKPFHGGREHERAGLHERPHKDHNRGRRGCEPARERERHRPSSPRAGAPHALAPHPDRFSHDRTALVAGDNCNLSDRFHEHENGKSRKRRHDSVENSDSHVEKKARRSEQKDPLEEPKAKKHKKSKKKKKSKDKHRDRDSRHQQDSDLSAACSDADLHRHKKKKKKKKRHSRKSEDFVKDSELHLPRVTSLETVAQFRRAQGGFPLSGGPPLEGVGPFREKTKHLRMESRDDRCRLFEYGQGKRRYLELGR
# How it was run: (§1)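 Triplicate samples of HEK293T lysate, 495 µg each, received fragment at 200 µM or vehicle for 3 h, followed by Biotin-Ahx-Ub-VS (0.5 µM final) for 1 h. After NeutrAvidin enrichment of labelled DUBs and LysC/trypsin digestion, peptides were run by diaPASEF LC-MS/MS. The values are average log2 fragment/vehicle ratios from global-median-normalised Spectronaut label-free quantities, tested by unpaired t-test on proteins having ≥2 unique peptides.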
# USP46 = USP46 (UniProt P62068)
# Sequence of USP46 (P62068 whole entry): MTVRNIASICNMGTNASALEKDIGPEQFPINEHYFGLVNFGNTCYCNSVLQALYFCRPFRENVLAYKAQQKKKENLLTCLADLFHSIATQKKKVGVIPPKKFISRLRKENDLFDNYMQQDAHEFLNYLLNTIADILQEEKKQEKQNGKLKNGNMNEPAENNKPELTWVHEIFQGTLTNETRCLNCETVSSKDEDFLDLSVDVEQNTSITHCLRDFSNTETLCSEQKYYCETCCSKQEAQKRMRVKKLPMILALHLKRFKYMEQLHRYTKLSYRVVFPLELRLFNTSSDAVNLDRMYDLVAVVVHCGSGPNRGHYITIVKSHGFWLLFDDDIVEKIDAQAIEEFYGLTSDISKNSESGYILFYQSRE
# How it was run: as §1
# USP47 = molecular target: T2, USP47 (UniProt Q96K76)
# T2 sequence (whole entry): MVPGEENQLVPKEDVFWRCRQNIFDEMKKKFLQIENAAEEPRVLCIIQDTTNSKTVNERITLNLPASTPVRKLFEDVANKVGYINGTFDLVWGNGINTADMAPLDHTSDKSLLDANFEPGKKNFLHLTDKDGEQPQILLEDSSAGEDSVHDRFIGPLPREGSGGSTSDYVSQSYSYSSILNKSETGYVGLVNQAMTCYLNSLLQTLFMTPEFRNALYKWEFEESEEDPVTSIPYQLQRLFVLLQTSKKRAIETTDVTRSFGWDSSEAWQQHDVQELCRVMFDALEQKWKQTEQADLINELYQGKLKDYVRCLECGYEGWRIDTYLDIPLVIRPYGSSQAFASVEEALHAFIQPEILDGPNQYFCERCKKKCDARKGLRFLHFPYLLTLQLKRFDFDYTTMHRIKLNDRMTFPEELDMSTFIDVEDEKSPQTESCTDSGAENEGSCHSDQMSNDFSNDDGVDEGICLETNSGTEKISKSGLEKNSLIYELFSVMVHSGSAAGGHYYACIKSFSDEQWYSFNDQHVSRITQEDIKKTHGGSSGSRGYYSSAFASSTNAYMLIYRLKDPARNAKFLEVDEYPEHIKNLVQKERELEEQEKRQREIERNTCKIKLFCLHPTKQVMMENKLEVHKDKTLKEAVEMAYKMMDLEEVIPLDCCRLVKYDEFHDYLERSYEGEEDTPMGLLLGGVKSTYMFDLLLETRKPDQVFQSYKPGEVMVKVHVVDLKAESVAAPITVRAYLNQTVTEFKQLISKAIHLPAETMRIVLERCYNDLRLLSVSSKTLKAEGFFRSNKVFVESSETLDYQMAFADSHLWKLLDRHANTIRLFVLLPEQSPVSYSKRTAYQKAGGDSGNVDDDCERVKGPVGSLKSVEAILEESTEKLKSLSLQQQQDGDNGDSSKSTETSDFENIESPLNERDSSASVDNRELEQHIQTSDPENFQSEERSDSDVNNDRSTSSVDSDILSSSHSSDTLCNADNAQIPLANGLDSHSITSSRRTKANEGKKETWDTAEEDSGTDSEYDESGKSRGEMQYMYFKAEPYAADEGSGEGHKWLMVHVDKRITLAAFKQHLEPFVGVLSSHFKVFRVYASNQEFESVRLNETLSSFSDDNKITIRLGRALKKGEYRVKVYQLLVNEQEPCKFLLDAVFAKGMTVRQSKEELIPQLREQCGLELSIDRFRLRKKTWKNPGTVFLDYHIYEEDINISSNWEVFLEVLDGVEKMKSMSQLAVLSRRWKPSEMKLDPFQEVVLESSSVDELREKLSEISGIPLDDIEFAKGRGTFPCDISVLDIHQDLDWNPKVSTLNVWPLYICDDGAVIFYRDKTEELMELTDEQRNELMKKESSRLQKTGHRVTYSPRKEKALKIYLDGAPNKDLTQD
# How it was run: as §1
# USP48 = molecular target: T3, USP48 (UniProt Q86UV5)
# T3 sequence (whole entry): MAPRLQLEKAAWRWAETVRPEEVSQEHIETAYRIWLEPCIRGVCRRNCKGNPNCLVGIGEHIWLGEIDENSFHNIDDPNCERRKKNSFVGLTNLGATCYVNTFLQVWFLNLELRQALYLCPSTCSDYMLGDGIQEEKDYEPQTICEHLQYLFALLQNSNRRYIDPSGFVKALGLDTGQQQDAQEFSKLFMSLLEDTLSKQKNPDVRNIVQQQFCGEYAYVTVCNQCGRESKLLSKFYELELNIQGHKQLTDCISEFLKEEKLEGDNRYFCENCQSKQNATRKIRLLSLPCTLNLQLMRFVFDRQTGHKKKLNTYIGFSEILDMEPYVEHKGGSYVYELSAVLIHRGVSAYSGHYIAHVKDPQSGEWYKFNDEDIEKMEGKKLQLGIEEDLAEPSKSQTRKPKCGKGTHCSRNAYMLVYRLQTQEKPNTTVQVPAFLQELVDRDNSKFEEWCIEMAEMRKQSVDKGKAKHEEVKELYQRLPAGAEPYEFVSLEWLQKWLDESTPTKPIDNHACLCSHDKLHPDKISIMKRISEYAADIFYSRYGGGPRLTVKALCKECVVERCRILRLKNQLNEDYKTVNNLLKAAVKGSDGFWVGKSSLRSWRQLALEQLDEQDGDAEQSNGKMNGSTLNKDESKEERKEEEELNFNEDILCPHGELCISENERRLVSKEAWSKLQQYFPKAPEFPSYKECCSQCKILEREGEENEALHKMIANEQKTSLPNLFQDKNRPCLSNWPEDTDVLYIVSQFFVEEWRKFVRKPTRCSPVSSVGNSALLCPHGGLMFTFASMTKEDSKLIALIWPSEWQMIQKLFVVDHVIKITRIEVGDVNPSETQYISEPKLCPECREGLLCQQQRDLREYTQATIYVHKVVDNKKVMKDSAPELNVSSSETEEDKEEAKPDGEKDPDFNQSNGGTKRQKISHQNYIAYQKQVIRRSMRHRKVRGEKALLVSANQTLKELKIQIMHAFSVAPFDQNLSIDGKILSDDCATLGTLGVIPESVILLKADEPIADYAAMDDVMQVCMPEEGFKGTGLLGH
# How it was run: as §1
# USP5 = molecular target: T4, USP5 (UniProt P45974)
# T4 sequence (whole entry): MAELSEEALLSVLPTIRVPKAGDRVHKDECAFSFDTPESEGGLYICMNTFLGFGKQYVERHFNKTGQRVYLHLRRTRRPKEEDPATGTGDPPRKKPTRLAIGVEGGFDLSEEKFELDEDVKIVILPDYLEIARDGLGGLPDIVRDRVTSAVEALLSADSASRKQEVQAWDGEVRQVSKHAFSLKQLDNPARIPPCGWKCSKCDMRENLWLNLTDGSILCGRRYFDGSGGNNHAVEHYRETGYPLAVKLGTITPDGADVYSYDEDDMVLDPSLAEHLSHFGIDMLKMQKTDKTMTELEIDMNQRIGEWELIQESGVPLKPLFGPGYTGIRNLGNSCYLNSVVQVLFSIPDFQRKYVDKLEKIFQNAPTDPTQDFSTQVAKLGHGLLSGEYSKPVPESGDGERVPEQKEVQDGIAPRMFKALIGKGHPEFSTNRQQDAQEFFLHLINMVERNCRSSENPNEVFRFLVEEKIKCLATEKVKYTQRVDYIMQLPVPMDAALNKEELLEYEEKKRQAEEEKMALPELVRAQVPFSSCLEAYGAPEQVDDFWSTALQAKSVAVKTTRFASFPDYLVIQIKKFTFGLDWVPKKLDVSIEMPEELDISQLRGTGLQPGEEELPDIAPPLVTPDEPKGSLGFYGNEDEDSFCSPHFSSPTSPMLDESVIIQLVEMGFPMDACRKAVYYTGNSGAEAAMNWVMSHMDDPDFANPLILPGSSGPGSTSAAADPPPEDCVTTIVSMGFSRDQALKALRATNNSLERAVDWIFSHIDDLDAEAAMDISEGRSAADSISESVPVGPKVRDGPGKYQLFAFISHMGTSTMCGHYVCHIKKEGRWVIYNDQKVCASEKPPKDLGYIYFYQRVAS
# How it was run: as §1
# USP54 = USP54 (UniProt Q70EL1)
# Sequence of USP54 (Q70EL1 whole entry): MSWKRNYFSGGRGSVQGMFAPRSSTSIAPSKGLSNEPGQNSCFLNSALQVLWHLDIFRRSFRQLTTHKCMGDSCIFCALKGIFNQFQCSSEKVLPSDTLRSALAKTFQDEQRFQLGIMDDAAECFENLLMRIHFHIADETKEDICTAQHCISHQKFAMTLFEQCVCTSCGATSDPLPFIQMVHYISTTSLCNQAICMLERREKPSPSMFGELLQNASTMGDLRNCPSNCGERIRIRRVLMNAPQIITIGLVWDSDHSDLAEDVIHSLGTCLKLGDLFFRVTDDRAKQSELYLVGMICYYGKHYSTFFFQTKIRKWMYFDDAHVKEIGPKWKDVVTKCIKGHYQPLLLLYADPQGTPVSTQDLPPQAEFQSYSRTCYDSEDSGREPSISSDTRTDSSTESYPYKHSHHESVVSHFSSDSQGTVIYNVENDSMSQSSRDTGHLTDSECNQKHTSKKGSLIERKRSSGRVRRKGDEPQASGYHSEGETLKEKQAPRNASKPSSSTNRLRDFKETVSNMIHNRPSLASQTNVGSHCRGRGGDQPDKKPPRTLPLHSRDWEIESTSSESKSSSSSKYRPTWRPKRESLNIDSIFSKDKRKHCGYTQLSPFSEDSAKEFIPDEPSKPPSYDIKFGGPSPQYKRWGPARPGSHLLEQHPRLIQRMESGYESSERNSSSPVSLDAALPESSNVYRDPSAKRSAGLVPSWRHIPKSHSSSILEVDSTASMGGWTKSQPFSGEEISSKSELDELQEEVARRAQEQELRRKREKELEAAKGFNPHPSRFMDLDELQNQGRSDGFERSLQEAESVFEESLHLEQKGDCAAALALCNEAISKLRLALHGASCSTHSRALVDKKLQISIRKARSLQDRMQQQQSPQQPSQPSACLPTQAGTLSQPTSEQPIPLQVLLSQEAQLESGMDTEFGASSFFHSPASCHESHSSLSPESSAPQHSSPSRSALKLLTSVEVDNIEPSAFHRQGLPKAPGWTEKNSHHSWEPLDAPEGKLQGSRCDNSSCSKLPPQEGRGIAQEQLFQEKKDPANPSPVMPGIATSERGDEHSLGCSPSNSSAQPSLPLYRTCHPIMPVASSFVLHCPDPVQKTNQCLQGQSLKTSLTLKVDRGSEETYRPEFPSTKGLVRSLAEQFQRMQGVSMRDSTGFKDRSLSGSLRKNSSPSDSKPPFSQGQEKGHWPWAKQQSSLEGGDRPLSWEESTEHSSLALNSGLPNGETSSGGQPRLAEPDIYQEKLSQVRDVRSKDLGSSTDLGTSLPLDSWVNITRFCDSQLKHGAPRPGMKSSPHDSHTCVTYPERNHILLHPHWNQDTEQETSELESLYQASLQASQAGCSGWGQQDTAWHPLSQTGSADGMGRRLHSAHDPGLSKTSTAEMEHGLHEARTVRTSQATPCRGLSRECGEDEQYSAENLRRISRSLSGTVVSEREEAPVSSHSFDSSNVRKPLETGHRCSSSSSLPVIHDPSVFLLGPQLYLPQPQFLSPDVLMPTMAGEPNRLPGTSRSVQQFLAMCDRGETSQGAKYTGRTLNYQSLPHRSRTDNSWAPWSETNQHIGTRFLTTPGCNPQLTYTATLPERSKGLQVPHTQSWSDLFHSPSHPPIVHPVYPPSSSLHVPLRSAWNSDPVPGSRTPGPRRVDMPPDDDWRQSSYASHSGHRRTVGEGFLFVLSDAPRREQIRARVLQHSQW
# How it was run: as §1
# USP7 = USP7 (UniProt Q93009)
# How it was run: as §1
# USP8 = molecular target: T5, USP8 (UniProt P40818)
# T5 sequence (whole entry): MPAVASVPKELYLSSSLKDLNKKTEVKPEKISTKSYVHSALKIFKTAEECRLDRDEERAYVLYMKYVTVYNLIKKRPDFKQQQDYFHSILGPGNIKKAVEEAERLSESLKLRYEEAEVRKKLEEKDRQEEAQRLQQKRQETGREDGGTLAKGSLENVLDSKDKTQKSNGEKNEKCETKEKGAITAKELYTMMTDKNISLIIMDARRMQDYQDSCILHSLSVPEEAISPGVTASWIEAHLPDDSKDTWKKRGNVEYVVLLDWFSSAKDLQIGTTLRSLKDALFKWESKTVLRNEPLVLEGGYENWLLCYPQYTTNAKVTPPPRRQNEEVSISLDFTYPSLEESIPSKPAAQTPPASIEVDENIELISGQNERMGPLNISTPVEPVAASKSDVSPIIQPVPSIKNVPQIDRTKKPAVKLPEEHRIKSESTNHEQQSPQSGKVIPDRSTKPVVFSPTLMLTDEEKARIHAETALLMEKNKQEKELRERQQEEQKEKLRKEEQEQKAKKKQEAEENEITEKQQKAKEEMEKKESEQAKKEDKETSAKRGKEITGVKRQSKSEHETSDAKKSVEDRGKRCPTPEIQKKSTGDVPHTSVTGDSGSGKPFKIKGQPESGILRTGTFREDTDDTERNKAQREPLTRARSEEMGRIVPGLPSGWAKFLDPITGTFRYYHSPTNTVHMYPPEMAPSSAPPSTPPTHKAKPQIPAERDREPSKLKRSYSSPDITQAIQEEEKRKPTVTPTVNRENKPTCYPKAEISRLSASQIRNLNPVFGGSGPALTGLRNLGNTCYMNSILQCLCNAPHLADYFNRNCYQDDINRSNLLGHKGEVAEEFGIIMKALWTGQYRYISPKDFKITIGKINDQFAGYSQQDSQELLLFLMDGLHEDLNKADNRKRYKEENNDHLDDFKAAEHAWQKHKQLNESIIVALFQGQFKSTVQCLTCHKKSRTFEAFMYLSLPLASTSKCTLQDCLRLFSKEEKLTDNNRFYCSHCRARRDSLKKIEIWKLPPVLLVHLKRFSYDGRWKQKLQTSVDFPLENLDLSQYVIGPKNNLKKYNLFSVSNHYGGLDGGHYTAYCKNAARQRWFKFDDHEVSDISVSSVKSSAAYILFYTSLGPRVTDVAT
# How it was run: as §1
# USP9X = USP9X (UniProt Q93008)
# Sequence of USP9X (Q93008 whole entry): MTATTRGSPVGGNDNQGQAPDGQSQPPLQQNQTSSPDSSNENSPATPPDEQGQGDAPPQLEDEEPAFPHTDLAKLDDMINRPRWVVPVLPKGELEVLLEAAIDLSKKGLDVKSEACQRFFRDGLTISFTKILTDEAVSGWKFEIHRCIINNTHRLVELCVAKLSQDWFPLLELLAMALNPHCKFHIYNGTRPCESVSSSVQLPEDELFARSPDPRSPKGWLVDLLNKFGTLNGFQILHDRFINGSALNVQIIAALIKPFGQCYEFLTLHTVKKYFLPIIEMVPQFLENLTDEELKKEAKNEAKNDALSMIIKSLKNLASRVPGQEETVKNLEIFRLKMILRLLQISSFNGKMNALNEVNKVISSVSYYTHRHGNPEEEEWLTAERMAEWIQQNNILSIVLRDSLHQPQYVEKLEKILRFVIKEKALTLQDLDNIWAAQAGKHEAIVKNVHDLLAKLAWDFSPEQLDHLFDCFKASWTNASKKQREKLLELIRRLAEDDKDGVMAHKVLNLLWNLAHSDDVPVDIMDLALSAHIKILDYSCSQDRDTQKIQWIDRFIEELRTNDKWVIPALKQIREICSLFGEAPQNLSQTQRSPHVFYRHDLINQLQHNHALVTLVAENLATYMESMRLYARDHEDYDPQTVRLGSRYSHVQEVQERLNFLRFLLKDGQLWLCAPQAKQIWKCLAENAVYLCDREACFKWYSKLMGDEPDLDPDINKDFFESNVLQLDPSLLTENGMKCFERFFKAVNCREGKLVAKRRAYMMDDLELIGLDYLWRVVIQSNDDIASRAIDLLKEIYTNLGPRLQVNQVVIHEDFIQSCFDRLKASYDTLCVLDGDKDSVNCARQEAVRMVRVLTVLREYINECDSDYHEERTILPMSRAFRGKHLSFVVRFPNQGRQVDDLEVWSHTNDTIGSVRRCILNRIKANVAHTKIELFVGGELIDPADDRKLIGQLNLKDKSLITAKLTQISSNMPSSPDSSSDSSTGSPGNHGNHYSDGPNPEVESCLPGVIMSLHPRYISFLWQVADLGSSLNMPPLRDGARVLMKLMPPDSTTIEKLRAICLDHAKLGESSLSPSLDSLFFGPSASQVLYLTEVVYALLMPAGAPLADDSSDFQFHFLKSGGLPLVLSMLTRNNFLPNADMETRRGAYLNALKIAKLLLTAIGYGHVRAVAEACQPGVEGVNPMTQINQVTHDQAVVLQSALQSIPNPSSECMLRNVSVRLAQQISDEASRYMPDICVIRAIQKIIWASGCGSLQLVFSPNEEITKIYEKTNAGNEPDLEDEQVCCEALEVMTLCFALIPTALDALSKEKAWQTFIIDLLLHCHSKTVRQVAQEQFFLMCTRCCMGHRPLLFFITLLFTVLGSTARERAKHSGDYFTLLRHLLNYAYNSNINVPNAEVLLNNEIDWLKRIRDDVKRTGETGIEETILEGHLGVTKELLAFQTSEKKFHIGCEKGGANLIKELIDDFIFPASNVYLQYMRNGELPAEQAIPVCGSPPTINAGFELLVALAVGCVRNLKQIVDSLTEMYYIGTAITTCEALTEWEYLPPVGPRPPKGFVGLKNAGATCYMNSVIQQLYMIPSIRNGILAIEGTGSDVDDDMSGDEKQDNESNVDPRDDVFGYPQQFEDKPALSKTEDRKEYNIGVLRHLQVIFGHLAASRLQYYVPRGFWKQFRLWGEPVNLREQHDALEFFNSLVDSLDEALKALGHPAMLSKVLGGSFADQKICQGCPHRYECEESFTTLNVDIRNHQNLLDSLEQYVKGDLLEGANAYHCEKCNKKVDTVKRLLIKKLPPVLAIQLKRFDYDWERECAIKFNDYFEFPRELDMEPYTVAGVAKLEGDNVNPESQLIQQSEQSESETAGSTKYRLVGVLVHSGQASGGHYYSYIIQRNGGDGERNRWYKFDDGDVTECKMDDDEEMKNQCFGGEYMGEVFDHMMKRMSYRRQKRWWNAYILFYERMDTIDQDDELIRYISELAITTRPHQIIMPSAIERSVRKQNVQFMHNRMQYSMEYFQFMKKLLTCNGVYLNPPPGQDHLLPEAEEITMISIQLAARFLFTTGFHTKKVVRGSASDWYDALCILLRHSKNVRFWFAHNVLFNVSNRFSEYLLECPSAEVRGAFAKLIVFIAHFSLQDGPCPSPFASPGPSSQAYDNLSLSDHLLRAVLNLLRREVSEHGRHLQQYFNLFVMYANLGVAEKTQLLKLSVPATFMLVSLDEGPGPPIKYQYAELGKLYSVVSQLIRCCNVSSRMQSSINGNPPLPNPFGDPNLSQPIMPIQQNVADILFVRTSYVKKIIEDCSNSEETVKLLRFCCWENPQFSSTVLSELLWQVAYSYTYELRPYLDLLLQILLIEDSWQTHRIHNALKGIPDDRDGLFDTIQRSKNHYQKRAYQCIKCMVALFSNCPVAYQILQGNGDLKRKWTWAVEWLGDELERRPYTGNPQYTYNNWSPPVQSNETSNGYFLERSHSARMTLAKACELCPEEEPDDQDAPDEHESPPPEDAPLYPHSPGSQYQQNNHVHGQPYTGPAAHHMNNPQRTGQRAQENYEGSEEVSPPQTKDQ
# How it was run: as §1
# UniProt O00487 = molecular target: UniProt O00487
# Sequence of UniProt O00487 (O00487 whole entry): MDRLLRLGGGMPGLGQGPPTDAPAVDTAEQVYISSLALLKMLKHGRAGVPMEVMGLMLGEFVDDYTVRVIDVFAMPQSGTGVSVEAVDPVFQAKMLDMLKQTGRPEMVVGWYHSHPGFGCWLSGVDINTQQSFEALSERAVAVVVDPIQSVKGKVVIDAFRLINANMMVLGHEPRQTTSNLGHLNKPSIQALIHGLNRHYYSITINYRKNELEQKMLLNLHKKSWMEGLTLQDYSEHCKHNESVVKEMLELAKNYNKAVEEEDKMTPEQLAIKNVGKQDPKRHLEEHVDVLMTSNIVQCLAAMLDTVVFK
# How it was run: as §1
smiles,measurement,setting,value
O=C(CCl)N1CCN(C(=O)N2CCCCC2)CC1,log2 ratio of Biotin-Ahx-Ub-VS probe labelling,USP42,0.232
same,log2 ratio of Biotin-Ahx-Ub-VS probe labelling,USP46,-0.637
same,log2 ratio of Biotin-Ahx-Ub-VS probe labelling,USP47,-0.616
same,log2 ratio of Biotin-Ahx-Ub-VS probe labelling,USP48,-0.949
same,log2 ratio of Biotin-Ahx-Ub-VS probe labelling,USP5,-1.13 (active)
same,log2 ratio of Biotin-Ahx-Ub-VS probe labelling,USP54,0.892
same,log2 ratio of Biotin-Ahx-Ub-VS probe labelling,USP7,-1.12 (active)
same,log2 ratio of Biotin-Ahx-Ub-VS probe labelling,USP8,-0.843
same,log2 ratio of Biotin-Ahx-Ub-VS probe labelling,USP9X,-1.11 (active)
same,log2 ratio of Biotin-Ahx-Ub-VS probe labelling,UniProt O00487,-0.0311
